The results in this text go back to the supplement of paper PMC11417369.

In all, about 25,000 sequences were measured (“ln(normalized median fluorescence intensity)”: median about 9.3, highest 2% from about 10 on). The full list was thinned out, with the highest values kept by preference.

This assay relates to PF3D7_0420300 AP2 domain 1 (GST-tagged). Briefly: gcPBM binding intensity (ln(normalized median fluorescence intensity)); higher = stronger DNA binding. The essentials: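 Plasmodium falciparum DNA-binding domains carrying a GST tag were expressed in E. coli and applied for 1 h, at about 25 μg on average, to an Agilent 4 × 180k array. The array held primer-extended double-stranded 36-bp intergenic genomic probes together with negative controls, and binding took place in 1× PBS with 1% milk, 0.2 mg/ml BSA, 0.5% salmon testes DNA and 0.03% Triton X-100. An Alexa488 anti-GST antibody detected bound protein, and the array was scanned at 488 nm. Binding intensity is taken as the highest Masliner-normalised natural-log median intensity across replicate spots of either probe orientation.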
On to “TAAACAGACATATAAACACACATACATACATACATA [CACACA_site7215]”, for which the “gcPBM binding intensity (ln)” value worked out at 9.56.
As to “TCGGGAGGGGGGAAGCGTACATATATAAAATTATTA [XGTACX_site4683]”, the “gcPBM binding intensity (ln)” value was 10.2.
As to “AACACAGATAAATTAACACACACACCCATATATATA [CACACA_site9310]”, the “gcPBM binding intensity (ln)” value came out at 10.1.
Regarding “AGCTCTTGTCATTTTGCACACACACCCGTATAGGTT [CACACA_site3056]”, the “gcPBM binding intensity (ln)” value turned out to be 10.
In the case of “GCGGCGGTATCATGCACACGTATATATTGTAACAGT [CACACA_site4958]”, the “gcPBM binding intensity (ln)” value came to 9.27.
In the case of “TTTCCTTTTTTAATATGTACACATATTATTATATCT [XGTACX_site3079]” it was 9.45; in that of “ATAGTATACGGACACACACACACACCGATATATATA [CACACA_site5032]”, 10.3; in that of “TAAACAGACATATAAACACACATATAAACAGACATA [CACACA_site7214]”, 9.91.
Consider “AGCAAATCAGATAGTAGTACATTTAAATTAGACTTT [XGTACX_site4172]”, for which the “gcPBM binding intensity (ln)” value amounted to 9.19.
Turning to “TTTATTTATTAATACACACACACACCCAGACAAAAT [CACACA_site4292]”, the “gcPBM binding intensity (ln)” value came to 10.2.
The value for “GATAGAAAAAAATAATGTACACACACATATATGTTT [XGTACX_site392]” was 9.72; that for “TATCCATATTTGTTCACACACACACCCATTTATATA [CACACA_site3571]” was 10.2.
“AAAAAAATAATCATCACACACGGAGAATGTCCAATA [CACACA_site5305]”: the “gcPBM binding intensity (ln)” value was determined as 9.6.
Regarding “CTAAACAAAAAATAATGTACACATACATAAAAAATA [XGTACX_site1808]”, the “gcPBM binding intensity (ln)” value came out at 9.35.
In the case of “ATAAATATATATTTACGTACATATTATATATATATA [XGTACX_site6172]” it was 9.27; in that of “ACGTTTACGTTATTATGTACGTAATATATCATACCT [XGTACX_site5006]”, 9.09; in that of “CCTTTATAATTGGAAACACACATATAAAGTATATAT [CACACA_site3900]”, 9.2.
On to “TTTTTTTCACAAAATACACACAATATATTTTATATC [CACACA_site1138]”, for which the “gcPBM binding intensity (ln)” value turned out to be 9.25.
In the case of “ATCTATAAATTTCCACGTACATATATATATATATAT [XGTACX_site4502]”, the “gcPBM binding intensity (ln)” value came out at 9.32.
Consider “ACAATAAACATATATACACACACAAAAAAAAAAACA [CACACA_site8033]”, for which the “gcPBM binding intensity (ln)” value was determined as 10.3.
With “AAAAAACACGCGCACACACACACACGCGCCCACATA [CACACA_site7106]”, the “gcPBM binding intensity (ln)” value amounted to 10.3.
“AGAATAAAAAGGAACACACACACACGCATATAAATA [CACACA_site7659]”: the “gcPBM binding intensity (ln)” value came to 10.3.
Turning to “ACATCAAGCGGACACACACACACACCGACAGACACA [CACACA_site4361]”, the “gcPBM binding intensity (ln)” value was 10.2.
With “GTAATACACAGACACACACACATACACATATTTATA [CACACA_site7313]”, the “gcPBM binding intensity (ln)” value stood at 10.
“AAAAAAAAATTGTGTACACATAATTATATCATATGT [CACACA_site4500]”: the “gcPBM binding intensity (ln)” value is 9.3.
Take “ATAAAATATTTTTGAACATGCAGGTAAAAAATAAAA [TGCATGCA_site1019]”: the “gcPBM binding intensity (ln)” value was determined as 9.27.
With “AGATATCTTGTGAAATAAAAAAAATAATTGCTTATA [CACACA_negctrl_site798]”, the “gcPBM binding intensity (ln)” value was 8.94.
Regarding “CATACACCCATACATACACACATACATATATATATA [CACACA_site8591]”, the “gcPBM binding intensity (ln)” value came to 9.7.
In the case of “TATAAACATTATAAATGTACAAATATATATATATAT [XGTACX_site3218]” it was 9.28; in that of “AGCTATTAATTTATTACATGCAAGATTAAAAGACTA [TGCATGCA_site281]”, 8.99; in that of “TATATATTATTTAAAACACACAAAAAAAAAAATTAT [CACACA_site89]”, 9.59.
As to “TATATAAATATACAAACACACATACAAACATATATA [CACACA_site4754]”, the “gcPBM binding intensity (ln)” value is 9.9.
As for “AATAAAAAGTAATAATAACGTATAATTTATTATACT [TGCATGCA_negctrl_site414]”, the “gcPBM binding intensity (ln)” value was 9.14.
“GATGTATTCATACATGCACACGTACATATTTAAATA [CACACA_site9299]”: the “gcPBM binding intensity (ln)” value turned out to be 9.34.
Regarding “AAAAAAAGAAAAAAAACACACACAAATATAAATAAA [CACACA_site8309]”, the “gcPBM binding intensity (ln)” value turned out to be 10.
“AAAAGAGAAATGGGCACACACACACCGATTATATAT [CACACA_site4942]”: the “gcPBM binding intensity (ln)” value came out at 10.2.
Take “AAAATAAAATAAAACACAAAAAAATAAAACAAAATA [CACACA_negctrl_site16]”: the “gcPBM binding intensity (ln)” value is 9.8.
The value for “ATAAATTAAAAACACACACACATCTGGATACCCCTA [CACACA_site5780]” was 10.1; that for “CATAAAAATTGAAGCACACACACAAAAGAAATACAA [CACACA_site1112]” was 10.2.
For “ATTCATTTTATTTTTTCACACACACCGATATATATA [CACACA_site9097]”, the “gcPBM binding intensity (ln)” value stood at 10.
For “GATTAAAATCAAAGGTGTACGCACAAATAAGTCCCA [XGTACX_site4360]”, the “gcPBM binding intensity (ln)” value was found to be 9.3.
In the case of “TGTAGAAATGGGTGCACACACATATAAAATCTATAT [CACACA_site7224]” it was 9.66; in that of “TATTTATATTTATATACACACATACATATTTATATT [CACACA_site6535]”, 9.57; in that of “TATAAATAAATAGATACACACATATTTATAAATACA [CACACA_site6219]”, 9.56.
